Measured values from PubChem BioAssay (NCI).
Where “and” joins values, the source holds several entries; their conditions need not be identical. Identical values can stand only once. About 83,000 compounds went through this panel and 20% of them were active in at least one assay; those are over-represented in the sample as a whole.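 Assay: single dose, 48 h. Readout: percent growth (0 = no net growth; negative = cell death). Active: <10.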 A number with no mark means an inactive call. Calls of active or inactive are those of the source.

The compounds below were run on MALME-3M melanoma (assay: NCI-60 one-dose screen, 48 h (100 = growth as untreated, 0 = no growth, -100 = all killed)). Conditions: 10 µM unless noted.

Row | SMILES | growth
1 | COc1ccc(C/C(C)=C(/c2ccc(OCCN3CCCC3)cc2)c2ccc(OC(=O)NCc3ccccc3)cc2)cc1 | 83.6%
2 | CCN(CC)CCOc1ccc(/C(=C(\Cl)c2ccccc2)c2ccccc2)cc1 | -18.7% (active)
3 | Cc1ccc(/C=C2\COc3ccc(O)c(O)c3C2=O)cc1 | -27.3% (active)
4 | COc1ccc2c(c1)oc1c(C)c3c(c(C)c12)C(=O)N(Nc1ccccc1)C3=O | 99.5%
5 | CCC(=C(c1ccc(OCCCN(C)C)cc1)c1ccc(OCCCN(C)C)cc1)c1ccc(Cl)cc1 | -79.6% (active)
6 | CCOC(=O)c1c(-c2ccc(C)cc2)c(C#N)c(=O)n(-c2cccc(C(F)(F)F)c2)c1N | 99.4%
7 | S=c1nc(CS)[nH]c2ccccc12 | 86.6%
8 | O=C(N/N=C/c1ccc(O)cc1O)c1cccc(Nc2ccnc(C(F)(F)F)c2)c1 | 2.77% (active)
9 | CCN(CC)CCCN1C(=O)c2c(c(C)c3c(oc4cc(OC)ccc43)c2C)C1=O | 85.3%
10 | Cc1ccc(NC(=O)c2ccc(CN3CCN(C)CC3)cc2)cc1Nc1nccc(-c2cccnc2)n1 | 114% and 79.6%
11 | COc1cc(/C=C2/C=C(c3ccc(C(C)(C)C)cc3)N(CCc3ccc(S(N)(=O)=O)cc3)C2=O)cc(OC)c1OC | 68.4%
12 | O=c1c(/C=C/c2ccco2)nnc2sc(Nc3ccc(Cl)cc3)nn12 | 100%
13 | Nc1[nH]nc(Nc2ccccc2)c1-c1nc2ccccc2s1 | 83.4%
14 | CCCCCCCCn1ccc2cc(NC(=O)CN3CCN(c4nc(C)cc(N5CCCCC5)n4)CC3)ccc21 | 112%
15 | CC/C(=C(/c1ccc(O)cc1)c1ccc(OCCN2CCCCCC2)cc1)c1ccc(Cl)cc1 | 47.5%
16 | C=C(C)[C@@H]1CC[C@]2(C(=O)N3CCN(C)CC3)CC[C@]3(C)[C@H](CC[C@@H]4[C@@]5(C)CC(CCCNC(C)=O)(CCCNC(C)=O)[C@H](OC(C)=O)C(C)(C)[C@@H]5CC[C@]43C)[C@@H]12 | 98%
17 | CCN(c1cc(-c2ccc(CN3CCC(/C=C/S(=O)(=O)c4ccccc4)CC3)cc2)cc(C(=O)NCc2c(C)cc(C)[nH]c2=O)c1C)C1CCOCC1 | 67%

Row | SMILES | growth
18 | Nc1nc(N)c2c(n1)NC(c1ccc(Cl)cc1)CC(c1cccc(Nc3ccncc3)c1)=N2 (stereo not drawn) | 57%
19 | C=C(c1ccc(C(=O)O)cc1)c1cc2c(cc1C)C(C)(C)CCC2(C)C | 64.9%
20 | O=C1OCC2=C1C(c1cccc([N+](=O)[O-])c1)c1cc3c(cc1N2CCO)CCC3 (stereo not drawn) | 38.9%
21 | CCN(CC)/C([O-])=c1\cccc\c1=C1\N=C(c2ccccc2)N=C1[n+]1ccc(-c2ccccc2)cc1 | 92.7%
22 | Cc1nc(-n2[nH]c(=O)ccc2=O)sc1N=Nc1ccccc1 | 102%
23 | Cc1ccc(-c2nc3nc(-c4ccccc4)nc(N4CCCNCC4)c3o2)cc1 | -85.5% (active)
24 | O=C([C@H]1C[C@H]1c1ccc(S(F)(F)(F)(F)F)cc1)N1CCN(c2cc(Cl)ccc2C(F)(F)F)CC1 | 89.7%
25 | OB(O)c1ccsc1-c1nc2ccc3[nH]ncc3c2c2c1CCCC2 | 77.9%
26 | CC[C@]12CN3CCc4c([nH]c5ccccc45)[C@@](C(=O)OC)(c4cc5c(cc4OC)N(C)[C@H]4[C@@](O)(C(=O)OC)[C@H](OC(C)=O)[C@]6(CC)C=CCN7CC[C@]54[C@@H]76)CC(C3)[C@H]1O2 (stereo partly drawn) | 56.1%
27 | COC(=O)N/N=C/c1c[n+]([O-])c2ccccc2[n+]1[O-] | 108%
28 | Cn1ccnc1CN1CCSC(C(=O)Nc2ccccc2)C1 (stereo not drawn) | 96.6%
29 | CCNC(=O)Oc1ccc(/C(=C(/C)Cc2ccc(OC)cc2)c2ccc(OCCN(CC)CC)cc2)cc1 | -17.8% (active)
30 | Cc1ccc(-c2nc(C#N)c(S(=O)(=O)N(C)C)o2)cc1 | 52.6%
31 | COCCn1cc(-c2nc(-c3cn(CCOC)c4ncccc34)cs2)c2ccccc21 | 88.6%
32 | Nc1nc2ccccc2c2c(=O)c3ccc(Cl)cc3sc12 | 107%
33 | CC[C@]1(O)CC2CN(CCc3c([nH]c4ccccc34)C(C(=O)OC)(c3cc4c(cc3OC)N(C=O)[C@H]3[C@@](O)(C(=O)OC)[C@H](OC(C)=O)[C@]5(CC)[C@@H]6C[C@@H]6CN6CC[C@]43[C@@H]65)C2)C1 (stereo partly drawn) | 34.2%
